The text below walks through data of PubChem BioAssay (Tox21).

Structures are written as SMILES. Several values for one entry are separate records, joined by “and”; a condition that tells them apart may be missing. Identical values can stand only once. Inconclusive results are not listed. Where a structure was tested more than once in an assay, its records may differ in their call. Activity calls are given as the source filed them. Unless noted, the call rests on the fitted dose curve; in most records, active means well fitted curve in the direction sought with a large enough effect in the repeat runs; inconclusive means weak or mixed curves; inactive means no such curve, though single readings can be large; an effect the other way counts as inactive or inconclusive.

Experiment [1] in a line: qHTS assay to identify small molecule antagonists of the vitamin D receptor (VDR) signaling pathway - cell viability counter screen (AID 743225). Further: nearly all actives have a fitted effect of over 50% in size. Further: potency means the concentration at half of the fitted maximal effect. The procedure, abridged: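 Viability counter screen run in the same wells as the beta-lactamase reporter assay: HEK 293T VDR-UAS-bla cells, 16 h compound exposure at 37C with 3 nM (final) 1-alpha,25-dihydroxyvitamin D3. CellTiter-Glo luminescence, 30 min, room temperature.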
(In general: In qHTS, concentration-response curves come from the screen itself.)

Experiment [2] is described as follows: qHTS assay to identify small molecule agonists of the NFkB signaling pathway - cell viability counter screen (AID 1159515; calls by dose curve; further: nearly all actives have a fitted effect of over 55% in size; further: potency means the concentration at half of the fitted maximal effect). The procedure, abridged:
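Plate 2,000 NFkB-bla ME-180 cells/well; incubate overnight. Add compounds, 5 hr at 37 C. Add FRET substrate, 1.5 hr RT. Add CellTiter-Glo, 30 min RT; read luminescence.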

A short description of experiment [3]: qHTS assay to identify small molecule agonists of the endoplasmic reticulum stress response signaling pathway - cell viability counter screen (AID 1159517; calls by dose curve; further: nearly all actives have a fitted effect of over 50% in size; further: potency means the concentration at half of the fitted maximal effect). The procedure, abridged:
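Cytotoxicity of test compounds toward ESRE-bla HeLa cells was assessed after 5 hr exposure. The luminescent CellTiter-Glo signal was measured 30 min after reagent addition.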

Experiment [4] in a line: qHTS assay to identify small molecule antagonists of the retinoid-related orphan receptor gamma (ROR-gamma) signaling pathway - cell viability counter screen (AID 1159520). Further: nearly all actives have a fitted effect of over 50% in size. Further: potency means the concentration at half of the fitted maximal effect. The method, boiled down:
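Tet-on ROR gamma CHO cells (1,000/well) were plated 4 hr, given compounds in DMSO for 2 hr at 37 C, then induced with 1 uM final doxycycline for 16 hr. Viability was read as ATP by CellTiter-Glo luminescence after 30 min.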

The nature of experiment [5]: qHTS assay to identify small molecule agonists of the AP-1 signaling pathway - cell viability counter screen (AID 1159525; calls by dose curve; further: nearly all actives have a fitted effect of over 55% in size; further: potency means the concentration at half of the fitted maximal effect). The method, boiled down: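 Each titration point was normalised to DMSO and tetra n-octyl ammonium bromide controls. The read was Cell Titer Glo luminescence after 30 min at RT, following 5 h compound exposure of ME-180 AP-1-bla cells at 37 °C.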

Experiment [6] is described as follows: qHTS assay to identify small molecule agonists of the AP-1 signaling pathway (AID 1159526; calls by dose curve).
Experiment [7] concerns the target Retinoic acid receptor RXR-alpha (Homo sapiens) (UniProt P19793). Nature of the experiment: qHTS assay to identify small molecule agonists of the RXR signaling pathway (AID 1159527; calls by dose curve; further: nearly all actives have a fitted effect of over 35% in size; further: potency means the concentration at half of the fitted maximal effect). The procedure, abridged:
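Agonist mode; 9-cis retinoic acid positive control. HEK 293T UAS-bla reporter cells, 2% charcoal-stripped FBS, 16 hr compound exposure at 37 C/5% CO2. LiveBLAzer B/G FRET substrate 2 hr RT; ex 405, em 460/530 nm.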

A short description of experiment [8]: qHTS assay to identify small molecule agonists of the RXR signaling pathway - cell viability counter screen (AID 1159529). Further: nearly all actives have a fitted effect of over 50% in size. Further: potency means the concentration at half of the fitted maximal effect. The method, boiled down: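 Luminescence from CellTiter-Glo (30 min, RT) measured viability in the same wells as the beta-lactamase reporter readout. Cells: GeneBLAzer RXR-alpha HEK 293T, 2% charcoal-stripped FBS. Compound exposure 16 hr, 37 C.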

The nature of experiment [9]: qHTS assay to identify small molecule antagonists of the retinoic acid receptor (RAR) signaling pathway (AID 1159552; further: nearly all actives have a fitted effect of over 50% in size; further: potency means the concentration at half of the fitted maximal effect). The procedure, abridged:
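Luminescence from a RARE luciferase reporter in C3RL4 cells served as read-out. Cells received compounds together with 1 uM final retinol and incubated 6 hr at 37 C before detection reagent was added for 30 min at room temperature.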

Experiment [10] can be described thus: qHTS assay to identify small molecule agonists of the retinoic acid receptor (RAR) signaling pathway (AID 1159553). The procedure, abridged: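 Compounds dissolved in DMSO were pinned onto C3RL4 cells seeded the previous day, and plates were held 6 hr at 37 C. RARE-driven luciferase output was then read by luminescence.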
Experiment [11] can be described thus: qHTS assay to identify small molecule antagonists of the estrogen related receptor (ERR) signaling pathway (AID 1224819). The method, boiled down:
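ERR reporter cells were plated at 2,000 cells/well and left 6 h at 37 C/5% CO2 before pin-tool transfer of compounds in DMSO. After 18 h at 37 C, One-Glo was added and luminescence was read 30 min later at room temperature.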

Experiment [12] in a line: qHTS assay to identify small molecule agonists of the estrogen related receptor (ERR) signaling pathway (AID 1224820). The procedure, abridged: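 Luminescence readout (One-Glo, 30 min RT) from NTP-supplied ERR cell line exposed to compounds for 18 h at 37 C. Cells seeded 2,000 per well and pre-incubated 6 h before pin-tool compound transfer.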
The test system of experiment [13] is estrogen-related receptor alpha (ERRalpha) with PGC-1alpha coactivator, human. Description: qHTS assay to identify small molecule antagonists of the estrogen related receptor signaling pathway with the pleiotropic PPARgamma coactivator (PGC) (AID 1224821; calls by dose curve). The method, boiled down:
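PGC/ERR reporter cells; 6 h pre-incubation 37 C/5% CO2; pin-tool compound in DMSO, 18 h 37 C; One-Glo added, 30 min RT; luminescence read. qHTS antagonist mode.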

Experiment [14] in a line: qHTS assay to identify small molecule agonists of the estrogen related receptor signaling pathway with the pleiotropic PPARgamma coactivator (PGC) (AID 1224823). The procedure, abridged: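 Luminescence readout (One-Glo, 30 min RT) from PGC/ERR cell line treated 18 h at 37 C with pin-tool-delivered DMSO compound solutions; cells plated 6 h before dosing. Quantitative HTS format.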

Experiment [15] is described as follows: qHTS assay to identify small molecule antagonists of the estrogen related receptor (ERR) signaling pathway from Tox21 library - cell viability counter screen (AID 1224834). Further: nearly all actives have a fitted effect of over 30% in size. Further: potency means the concentration at half of the fitted maximal effect. The procedure, abridged:
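In this quantitative HTS format, ERR cells receive compounds in DMSO and are incubated for 17.5 h at 37 C. Live-cell protease activity is then detected with CellTiter-Fluor.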

The target in experiment [16] is Luciferin 4-monooxygenase (Photinus pyralis) (UniProt P08659). Nature of the experiment: qHTS assay to identify small molecule inhibitors of firefly luciferase (AID 1224835). Further: nearly all actives have a fitted effect of over 25% in size. Further: potency means the concentration at half of the fitted maximal effect. The method, boiled down:
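Quantitative HTS format; KM concentrations of both substrates. Purified P. pyralis FLuc activity quantified from luminescence images.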

Experiment [17] can be described thus: qHTS assay to identify small molecule agonists of the vitamin D receptor (VDR) signaling pathway - cell viability counter screen (AID 743224). Further: nearly all actives have a fitted effect of over 50% in size. Further: potency means the concentration at half of the fitted maximal effect. The method, boiled down:
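In parallel with the bla FRET readout, cytotoxicity toward VDR-bla cells after 16 h compound exposure was assessed by CellTiter-Glo, with luminescence recorded after a 30 min room-temperature incubation.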

Experiment [18] in a line: qHTS assay to identify small molecule agonists of the endoplasmic reticulum stress response signaling pathway (AID 1159516; active means well fitted activation curve with a large enough effect in the signal ratio in the repeat runs, not every such curve was filed as active; the % refers to the signal ratio). The method, boiled down: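 Beta-lactamase expression from the ER stress response element in HeLa reporter cells is quantified with the LiveBLAzer B/G FRET substrate, read at 405 nm excitation after 2 hr at room temperature, following 5 hr compound treatment at 37 C.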

The target of experiment [19] is Nuclear receptor ROR-gamma (Homo sapiens) (UniProt P51449). Description: qHTS assay to identify small molecule antagonists of the retinoid-related orphan receptor gamma (ROR-gamma) signaling pathway (AID 1159521; further: nearly all actives have a fitted effect of over 50% in size; further: potency means the concentration at half of the fitted maximal effect). The procedure, abridged: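 Luminescence readout (ONE-Glo, 30 min RT) after 16 h doxycycline induction; loss of signal scored as antagonism. CHO cells with TET-inducible RORγ and RORE-LUC reporter; compounds added 2 h before 1 uM final doxycycline.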

Experiment [20] is described as follows: qHTS assay to identify small molecule antagonists of the retinoid acid receptor (RAR) signaling pathway - cell viability counter screen (AID 1159551). Further: nearly all actives have a fitted effect of over 35% in size. Further: potency means the concentration at half of the fitted maximal effect. The procedure, abridged:
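Viability of C3RL4 cells is quantified from ATP by luminescence after 6 h treatment at 37 C with compounds and 1 uM retinol.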

Chain of Luciferin 4-monooxygenase (Photinus pyralis) (P08659 whole entry, looked up): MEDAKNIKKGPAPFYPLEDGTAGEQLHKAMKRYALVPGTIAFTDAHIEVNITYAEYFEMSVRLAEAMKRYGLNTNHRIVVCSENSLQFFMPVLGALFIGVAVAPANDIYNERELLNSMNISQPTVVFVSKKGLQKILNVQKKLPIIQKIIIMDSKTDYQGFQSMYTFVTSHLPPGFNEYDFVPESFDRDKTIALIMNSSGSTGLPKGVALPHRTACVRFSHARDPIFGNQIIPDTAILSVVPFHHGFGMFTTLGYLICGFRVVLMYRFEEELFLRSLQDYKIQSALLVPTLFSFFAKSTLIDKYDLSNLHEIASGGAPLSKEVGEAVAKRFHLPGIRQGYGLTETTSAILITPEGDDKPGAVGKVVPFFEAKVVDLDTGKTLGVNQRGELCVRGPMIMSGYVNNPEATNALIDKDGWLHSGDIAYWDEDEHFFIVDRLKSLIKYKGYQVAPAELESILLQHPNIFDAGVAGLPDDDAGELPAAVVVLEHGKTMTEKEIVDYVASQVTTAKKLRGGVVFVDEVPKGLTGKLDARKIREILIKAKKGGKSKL
Chain of Retinoic acid receptor RXR-alpha (Homo sapiens) (P19793 whole entry, looked up): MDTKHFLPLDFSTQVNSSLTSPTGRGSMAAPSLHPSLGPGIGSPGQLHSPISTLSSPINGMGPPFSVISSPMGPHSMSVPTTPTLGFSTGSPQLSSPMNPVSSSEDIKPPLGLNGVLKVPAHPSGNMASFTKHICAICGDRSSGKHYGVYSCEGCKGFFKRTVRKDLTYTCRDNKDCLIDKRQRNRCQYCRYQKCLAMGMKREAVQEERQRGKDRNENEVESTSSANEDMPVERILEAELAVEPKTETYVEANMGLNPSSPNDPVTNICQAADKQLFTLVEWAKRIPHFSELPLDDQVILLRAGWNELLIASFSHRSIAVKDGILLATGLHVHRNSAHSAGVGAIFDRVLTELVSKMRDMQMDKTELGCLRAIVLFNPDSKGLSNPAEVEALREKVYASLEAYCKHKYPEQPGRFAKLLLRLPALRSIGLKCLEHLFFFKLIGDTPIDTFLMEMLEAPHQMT

Take `CNC1(C)C2CCC(C2)C1(C)C` (centres undefined): the Potency result in experiment [1], in [2], in experiment [3], in [4], in experiment [5] and in experiment [6] was “inactive” each time. Further, the Potency result in [7], in experiment [8], in experiment [9], in experiment [10], in experiment [11] and in experiment [13] was “inactive” throughout. The Potency result in [15] and in experiment [16] was “inactive” each time. Further, the call in experiment [12] and in experiment [14] was inactive.

`C#CC(C)(CC)OC(=O)c1ccccc1C(=O)O` (centres undefined): the Potency result in [17], in experiment [1], in experiment [3], in experiment [4], in experiment [19] and in [5] was “inactive” in each case. For the same compound, the Potency entry in experiment [6], in experiment [7], in experiment [8], in [20], in [9] and in [10] was “inactive” throughout. The Potency result in experiment [15] and in experiment [16] was “inactive” each time. The compound was classed as inactive in [18].

As for `CCCCCCCCCCCCc1ccccc1O`, the Potency in experiment [17] was 10.8 µM (active) and 19.5 µM (active); in [1] it was 17.2 µM (active) and 21.9 µM (active); in experiment [2] it was 19.2 µM (active) and 21.9 µM (active); in experiment [3], 17.2 µM (active) and 24.5 µM (active); in experiment [19] it was 67.7 µM (active) and 24.3 µM (active); in experiment [5], 13.6 µM (active) and 17.4 µM (active). For the same compound, the Potency was 17.2 µM (active) and 19.5 µM (active) in experiment [8]; 61.1 µM (active) in experiment [20]; 47.9 µM (active) and 54.5 µM (active) in experiment [9]; 43.3 µM (active) in experiment [15]. In [16], the Potency result is “inactive”.

On to `O=c1n(CC2CO2)c(=O)n(CC2CO2)c(=O)n1CC1CO1` (centres undefined), for which the Potency entry in experiment [1], in [2], in experiment [3], in experiment [5], in [6] and in [20] was “inactive” in each case. For the same compound, the Potency result in [9], in [10] and in experiment [16] was “inactive” in each case. Further, the values for the Potency in experiment [7] and in experiment [15] were 3.89 µM (active) and 60.8 µM (active), respectively.

For `CCn1c2ccccc2c2cc(N)ccc21`, the Potency entry in experiment [17], in experiment [1], in [2], in experiment [3], in experiment [4] and in experiment [5] was “inactive” in each case. For the same compound, the Potency result in [6], in experiment [7], in experiment [20] and in experiment [15] was “inactive” each time.

On to `CC(C)(C)NC(=O)[C@@H]1CN(Cc2cccnc2)CCN1C[C@@H](O)C[C@@H](Cc1ccccc1)C(=O)N[C@H]1c2ccccc2C[C@H]1O`, for which the Potency result in experiment [1], in [3], in [4], in experiment [19], in experiment [5] and in [6] was “inactive” in each case. For the same compound, the Potency result in [7], in [8], in [20] and in experiment [15] was “inactive” in each case. Moreover, the result in experiment [18] was inactive.

`Oc1c(Cl)cc(Cl)cc1Sc1cc(Cl)cc(Cl)c1O`: the Potency in experiment [17] is 21.9 µM (active) and 44.4 µM (active) and inactive; in experiment [1] it was 24.6 µM (active) and 55.9 µM (active) and 43.6 µM (active); in experiment [2], 55.1 µM (active) and inactive; in experiment [3], 55.1 µM (active) and 55.9 µM (active) and 49 µM (active); in [4], 15.4 µM (active) and 21.7 µM (active); in [5], 49.1 µM (active) and 49 µM (active) and inactive. Further, the Potency in [8] is 49.1 µM (active); in [9], 30.7 µM (active) and 27.8 µM (active) and 27.3 µM (active); in [15], 21.7 µM (active) and 24.3 µM (active). The Potency entry in experiment [20], in experiment [10] and in experiment [16] was “inactive” throughout.

With `Cc1ccc(S(=O)(=O)Oc2ccc(N=Nc3ccc(-c4ccc(N=Nc5c(O)ccc6cc(S(=O)(=O)O)cc(S(=O)(=O)O)c56)c(C)c4)cc3C)cc2)cc1`, the Potency entry in [17], in experiment [1], in experiment [2], in [3], in [4] and in experiment [5] was “inactive” each time. In addition, the Potency entry in experiment [7], in experiment [8], in experiment [9] and in experiment [10] was “inactive” in each case. Further, the Potency in experiment [20] was 24.4 µM (active) and 20 µM (active); in experiment [15] it was 19.4 µM (active) and 17.8 µM (active); in experiment [16], 63.5 µM (active) and 23.2 µM (active).
